The source made the active and inactive calls. Rule for the calls: active = hit-call score of the fitted dose curve at least 0.9, where 1 is the maximum; inactive = score below 0.9.
Experiments:
Conditions in all cases: mRNA level, 48 h; actives raise or lower the signal
[1] = read-out: Cytochrome P450 (CYP24A1), CYP24A1 (gene 1591); assay: LTEA_HepaRG_CYP24A1: Life Technologies and Expression Analysis (LTEA) Assay for Cytochrome P450 (CYP24A1) using HepaRG (AID 2283478)
Procedure, shortened: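 mRNA of CYP24A1 quantified by TaqMan qRT-PCR (ACTB/GAPDH/POLR2A normalization) after 48 h chemical exposure of HepaRG cells, top concentration 100 uM, half-log steps, 0.5% DMSO vehicle, duplicates. Curves fitted bidirectionally against DMSO baseline.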

[2] = read-out: Cytochrome P450 (CYP1A2), CYP1A2 (gene 1544); assay: LTEA_HepaRG_CYP1A2: Life Technologies and Expression Analysis (LTEA) Assay for Cytochrome P450 (CYP1A2) using HepaRG (AID 2283479)
Procedure, shortened: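 CYP1A2 transcript measured by TaqMan qRT-PCR against three housekeeping genes after 48-hour chemical exposure of HepaRG cells. Eight-point half-log series topping at 100 uM in 0.5% DMSO, duplicates; gain or loss fitted relative to vehicle.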

[3] = read-out: cysteine-aspartic acid protease (CASP8), CASP8 (gene 841); assay: LTEA_HepaRG_CASP8: Life Technologies and Expression Analysis (LTEA) Assay for cysteine-aspartic acid protease (CASP8) using HepaRG (AID 2283480)
Procedure, shortened: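 CASP8 transcript measured by TaqMan qRT-PCR with ACTB/GAPDH/POLR2A normalization, after 48 h chemical exposure of HepaRG cells in serum-free induction medium. Eight concentrations, top 100 uM, half-log steps, 0.5% DMSO vehicle; fits in both directions versus DMSO.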

[4] = read-out: Cytochrome P450 (CYP2B6), CYP2B6 (gene 1555); assay: LTEA_HepaRG_CYP2B6: Life Technologies and Expression Analysis (LTEA) Assay for Cytochrome P450 (CYP2B6) using HepaRG (AID 2283481)
Procedure, shortened: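 CYP2B6 transcript level quantified by qRT-PCR against three housekeeping genes, fitted bidirectionally relative to DMSO. HepaRG cultures received chemicals for 48 h, 8-point half-log series from 100 uM in 0.5% DMSO, duplicate wells, serum-free induction medium.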

[5] = read-out: Cytochrome P450 2C19 (Homo sapiens) (UniProt P33261); assay: LTEA_HepaRG_CYP2C19: Life Technologies and Expression Analysis (LTEA) Assay for CYP2C19 using HepaRG (AID 2283482)
Procedure, shortened: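 CYP2C19 transcript levels by qRT-PCR, normalized to three housekeeping genes, in HepaRG cells after 48 h chemical exposure. Eight-point half-log series topping at 100 uM, 0.5% DMSO vehicle. Increases and decreases both fitted against DMSO.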

CYP2C8 (gene 1558) = assay: LTEA_HepaRG_CYP2C8: Life Technologies and Expression Analysis (LTEA) Assay for CYP2C8 using HepaRG (AID 2283483)
Procedure, shortened: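 CYP2C8 expression measured by TaqMan qRT-PCR and normalized to three housekeeping genes. HepaRG cultures were treated for 48 h with an eight-point half-log series topping at 100 uM, vehicle 0.5% DMSO, duplicates; fitted both directions against DMSO.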

CYP2C9 (gene 1559) = assay: LTEA_HepaRG_CYP2C9: Life Technologies and Expression Analysis (LTEA) Assay for CYP2C9 using HepaRG (AID 2283484)
Procedure, shortened: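 CYP2C9 transcript level, quantified by TaqMan qRT-PCR against three housekeeping genes, was fitted bidirectionally relative to 0.5% DMSO. HepaRG cultures were treated 48 h, in duplicate, at eight half-log concentrations topping at 100 uM.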

CYP2E1 (gene 1571) = assay: LTEA_HepaRG_CYP2E1: Life Technologies and Expression Analysis (LTEA) Assay for CYP2E1 using HepaRG (AID 2283485)
Procedure, shortened: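 Readout is qRT-PCR of CYP2E1 mRNA, normalized to three housekeeping genes and fitted bidirectionally against 0.5% DMSO. HepaRG cells were dosed 48 h at eight concentrations, highest 100 uM with half-log dilutions.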

CYP4A11 (gene 1579) = assay: LTEA_HepaRG_CYP4A11: Life Technologies and Expression Analysis (LTEA) Assay for CYP4A11 using HepaRG (AID 2283486)
Procedure, shortened: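 Readout is CYP4A11 transcript level by qRT-PCR, normalized to three housekeeping genes and fitted bidirectionally against 0.5% DMSO. Human HepaRG cells were treated 48 h, in duplicate, with an 8-point half-log series topping at 100 uM.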

[6] = read-out: Cytochrome P450 3A4 (Homo sapiens) (UniProt P08684); assay: LTEA_HepaRG_CYP3A4: Life Technologies and Expression Analysis (LTEA) Assay for CYP3A4 using HepaRG (AID 2283487)
Procedure, shortened: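 Differentiated HepaRG cells in serum-free induction medium exposed in duplicate for 48 h to 8 half-log concentrations up to 100 uM in 0.5% DMSO. CYP3A4 mRNA measured by qRT-PCR normalized to ACTB, GAPDH and POLR2A; bidirectional fit versus DMSO.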

[7] = read-out: Early growth response protein 1 (EGR1) transcription factor, EGR1 (gene 1958); assay: LTEA_HepaRG_EGR1: Life Technologies and Expression Analysis (LTEA) Assay for Early growth response protein 1 (EGR1) transcription factor using HepaRG (AID 2283490)
Procedure, shortened: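 EGR1 transcript levels quantified by qRT-PCR (Fluidigm arrays) against three housekeeping genes after 48 h chemical exposure of HepaRG cells. Eight-point half-log series topping at 100 uM, 0.5% DMSO vehicle, analyzed for gain or loss.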

[8] = read-out: Ezrin (EZR), EZR (gene 7430); assay: LTEA_HepaRG_EZR: Life Technologies and Expression Analysis (LTEA) Assay for Ezrin (EZR) using HepaRG (AID 2283491)
Procedure, shortened: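 Differentiated human HepaRG cells, 48 h after plating, were exposed in serum-free induction medium for 48 hours to eight half-log concentrations up to 100 uM in 0.5% DMSO. EZR mRNA was measured by TaqMan qRT-PCR, normalized to ACTB, GAPDH and POLR2A, and fitted bidirectionally against DMSO.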

CYP3A5 (gene 1577) = assay: LTEA_HepaRG_CYP3A5: Life Technologies and Expression Analysis (LTEA) Assay for CYP3A5 using HepaRG (AID 2283493)
Procedure, shortened: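 Human HepaRG hepatic cells receive 48 h chemical treatment at eight concentrations (half-log steps from 100 uM) in 0.5% DMSO. Expression of CYP3A5 is quantified by Fluidigm qRT-PCR and normalized to three reference genes.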

[9] = read-out: Fatty Acid-Binding Protein 1 (FABP1), FABP1 (gene 2168); assay: LTEA_HepaRG_FABP1: Life Technologies and Expression Analysis (LTEA) Assay for Fatty Acid-Binding Protein 1 (FABP1) using HepaRG (AID 2283494)
Procedure, shortened: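 FABP1 expression by TaqMan qRT-PCR, normalised to three housekeeping genes, in HepaRG cells after 48 h chemical treatment. Eight-point half-log series topping at 100 uM in 0.5% DMSO, duplicates; gain or loss fitted relative to vehicle.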

[10] = read-out: Cytochrome P450 4A22 (Homo sapiens) (UniProt Q5TCH4); assay: LTEA_HepaRG_CYP4A22: Life Technologies and Expression Analysis (LTEA) Assay for Cytochrome P450 4A22 (CYP4A22) using HepaRG (AID 2283495)
Procedure, shortened: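 Gene expression measured by qRT-PCR against three housekeeping genes (ACTB, GAPDH, POLR2A), with gain or loss fitted relative to 0.5% DMSO vehicle. HepaRG cultures received 48 h chemical treatment, top concentration 100 uM, half-log steps, duplicate wells.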

[11] = read-out: Cytochrome P450 7A1 (Homo sapiens) (UniProt P22680); assay: LTEA_HepaRG_CYP7A1: Life Technologies and Expression Analysis (LTEA) Assay for Cytochrome P450 7A1 (CYP7A1) using HepaRG (AID 2283496)
Procedure, shortened: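 HepaRG, 48 h exposure, 8-pt half-log series from 100 uM, 0.5% DMSO vehicle, duplicates. Readout: TaqMan qRT-PCR mRNA vs three housekeeping genes; bidirectional curve fit against DMSO baseline.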

[12] = read-out: Glutathione S-Transferase (GSTA2), GSTA2 (gene 2939); assay: LTEA_HepaRG_GSTA2: Life Technologies and Expression Analysis (LTEA) Assay for Glutathione S-Transferase (GSTA2) using HepaRG (AID 2283497)
Procedure, shortened: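 GSTA2 transcript levels came from Fluidigm TaqMan qRT-PCR normalized to three housekeeping genes, fitted in both directions against DMSO. HepaRG cultures received chemicals for 48 h in serum-free induction medium (0.5% DMSO), 8 half-log concentrations up to 100 uM, duplicate.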

[13] = read-out: DNA damage-inducible transcript 3 (DDIT3), DDIT3 (gene 1649); assay: LTEA_HepaRG_DDIT3: Life Technologies and Expression Analysis (LTEA) Assay for DNA damage-inducible transcript 3 (DDIT3) using HepaRG (AID 2283488)
Procedure, shortened: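 Cells are human HepaRG liver cells treated for 48 h with eight half-log concentrations up to 100 uM in 0.5% DMSO. Transcript levels come from qRT-PCR normalized to three housekeeping genes, with activity fitted in both directions relative to vehicle.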

[14] = read-out: Pro-epidermal growth factor (Homo sapiens) (UniProt P01133); assay: LTEA_HepaRG_EGF: Life Technologies and Expression Analysis (LTEA) Assay for Epidermal growth factor (EGF) using HepaRG (AID 2283489)
Procedure, shortened: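 EGF transcript measured by Fluidigm TaqMan qRT-PCR with three housekeeping genes for normalization, 48 h after dosing HepaRG cultures in duplicate (top 100 uM, half-log steps, 0.5% DMSO vehicle). Gain or loss relative to DMSO fitted.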

[15] = read-out: Cytochrome P450 3A7 (Homo sapiens) (UniProt P24462); assay: LTEA_HepaRG_CYP3A7: Life Technologies and Expression Analysis (LTEA) Assay for CYP3A7 using HepaRG (AID 2283492)
Procedure, shortened: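 CYP3A7 transcript measured by qRT-PCR (ACTB, GAPDH, POLR2A normalization) after 48 h chemical exposure of HepaRG cells in duplicate. Eight half-log concentrations, maximum 100 uM, 0.5% DMSO vehicle; bidirectional curve fitting against DMSO baseline.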

Measured: AC50

Cytochrome P450 3A7 (Homo sapiens), sequence (P24462 whole entry, looked up): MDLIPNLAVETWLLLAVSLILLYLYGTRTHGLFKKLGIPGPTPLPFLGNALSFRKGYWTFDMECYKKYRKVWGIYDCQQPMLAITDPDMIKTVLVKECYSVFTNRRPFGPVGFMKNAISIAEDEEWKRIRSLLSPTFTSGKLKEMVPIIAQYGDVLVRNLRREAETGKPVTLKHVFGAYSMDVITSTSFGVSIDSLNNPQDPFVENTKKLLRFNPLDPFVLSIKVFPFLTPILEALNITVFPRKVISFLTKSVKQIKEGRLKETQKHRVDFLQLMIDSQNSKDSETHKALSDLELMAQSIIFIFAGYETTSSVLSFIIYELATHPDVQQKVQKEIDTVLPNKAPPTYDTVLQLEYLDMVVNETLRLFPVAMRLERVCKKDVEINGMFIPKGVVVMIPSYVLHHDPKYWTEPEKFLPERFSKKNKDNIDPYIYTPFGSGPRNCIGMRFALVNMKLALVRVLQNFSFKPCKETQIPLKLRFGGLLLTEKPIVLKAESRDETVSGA
Cytochrome P450 3A4 (Homo sapiens), sequence (P08684 whole entry, looked up): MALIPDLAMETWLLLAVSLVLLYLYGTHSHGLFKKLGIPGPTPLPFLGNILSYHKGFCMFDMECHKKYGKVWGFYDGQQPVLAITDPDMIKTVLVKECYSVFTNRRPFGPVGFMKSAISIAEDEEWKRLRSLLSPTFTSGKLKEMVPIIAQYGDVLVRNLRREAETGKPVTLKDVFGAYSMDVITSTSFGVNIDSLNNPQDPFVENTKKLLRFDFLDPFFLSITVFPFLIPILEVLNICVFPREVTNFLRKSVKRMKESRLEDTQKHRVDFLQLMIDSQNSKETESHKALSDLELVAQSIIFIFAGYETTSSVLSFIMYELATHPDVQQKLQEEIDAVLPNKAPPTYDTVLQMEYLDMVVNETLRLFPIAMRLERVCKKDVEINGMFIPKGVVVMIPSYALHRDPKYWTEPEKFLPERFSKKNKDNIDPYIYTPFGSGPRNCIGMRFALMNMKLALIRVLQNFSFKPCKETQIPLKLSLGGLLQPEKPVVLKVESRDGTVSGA
Cytochrome P450 2C19 (Homo sapiens), sequence (P33261 whole entry, looked up): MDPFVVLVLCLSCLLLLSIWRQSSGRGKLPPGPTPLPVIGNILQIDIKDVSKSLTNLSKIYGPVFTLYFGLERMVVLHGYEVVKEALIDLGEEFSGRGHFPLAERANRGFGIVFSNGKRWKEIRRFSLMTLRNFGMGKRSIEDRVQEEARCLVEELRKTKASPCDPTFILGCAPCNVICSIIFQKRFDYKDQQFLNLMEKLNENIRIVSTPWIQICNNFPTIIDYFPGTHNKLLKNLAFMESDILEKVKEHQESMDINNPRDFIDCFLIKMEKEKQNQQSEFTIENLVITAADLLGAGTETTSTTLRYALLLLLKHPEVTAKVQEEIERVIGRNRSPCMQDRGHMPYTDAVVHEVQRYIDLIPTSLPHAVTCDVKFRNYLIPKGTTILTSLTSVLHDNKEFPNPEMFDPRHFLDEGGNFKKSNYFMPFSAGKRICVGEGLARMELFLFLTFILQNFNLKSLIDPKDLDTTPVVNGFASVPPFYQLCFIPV

NCCO
not listed: [13] | [14] | [15]
inactive: all other assays above

O=C(O)CCCCC(=O)O
not listed: CYP2E1 (gene 1571) | [10] | [12] | [15]
inactive: all other assays above

Cc1nc(-c2ccc3c(c2)CCN(CCC2CCC(NC(=O)/C=C/c4ccc(F)cc4)CC2)CC3)no1 (stereo not drawn)
not listed: CYP4A11 (gene 1579) | [10] | [12] | [14]
inactive: all other assays above

CNCc1cc(F)ccc1Oc1ccc(Cl)c(Cl)c1
active: [5] 94 µM | CYP2C9 (gene 1559) 92.6 µM | CYP2E1 (gene 1571) 73.8 µM | [14] 79.4 µM | [7] 83 µM | [15] 77.5 µM | [9] 84 µM | [10] 74.9 µM | [11] 85.1 µM
inactive: [1] | [2] | [3] | [4] | CYP2C8 (gene 1558) | [8] | CYP3A5 (gene 1577)

CC1(C)CC(N=C=O)CC(C)(CN=C=O)C1 (stereo not drawn)
active: CYP2E1 (gene 1571) 24 µM | [9] 26.2 µM
not listed: CYP4A11 (gene 1579) | [10] | [13] | [14] | [15]
inactive: all other assays above

C[Si]1(C)O[Si](C)(C)O[Si](C)(C)O[Si](C)(C)O1
not listed: [10] | [12] | [13] | [15]
inactive: all other assays above

c1cc(-c2ccncc2)ccn1
active: [2] 50 µM | [15] 50 µM
not listed: CYP4A11 (gene 1579) | [10] | [12]
inactive: all other assays above
